# Test results as given in PubChem BioAssay.
# Unmarked numbers belong to inactive results. For some of these results: Results with a measured potency or affinity are listed apart. The source made the active and inactive calls. Unless noted, no rule for the calls is given here.
# Experiments:
# [1] = antimalarial activity against Dd2 strain (AID 2302;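 active = growth inhibition above 50% at the single 2 µM test dose, taken to imply half-maximal potency below 2 µM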;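 also: 0% = DMSO untreated growth and 100% = chloroquine plus artemisinin killed control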); conditions: P. falciparum Dd2 in RBCs, LDH growth readout, 72 h; at 2 µM; hits give high values
# [2] = human hepatoma cell viability loss – ATP luminescence, cytotoxicity control for P. falciparum antimalarial project, primary screen (AID 2303;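 active = inhibition above 50%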;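 also: 0% = DMSO wells and 100% = digitonin-killed cells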); conditions: HepG2 viability, 24-48 h, at 10 µM, hits give high values
# [3] = molecular target: L-lactate dehydrogenase (Plasmodium falciparum (isolate CDC / Honduras)) (UniProt Q27743); test: PfLDH activity inhibition – cell lysate, 3D7 strain, counter-screen for P. falciparum growth inhibition project (AID 2304);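 also: 0% = vehicle and 100% = reference inhibitor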; conditions: P. falciparum 3D7 crude extract, LDH APAD/NBT absorbance; at 2 µM; hits give high values
# [4] = inhibition of 3D7 malaria parasite growth – strain 3D7 (AID 2306);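 also: 0% = DMSO wells and 100% = chloroquine plus artemisinin control wells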; conditions: P. falciparum 3D7 erythrocytic growth, LDH absorbance, 72 h; at 2 µM; hits give high values
# [5] = molecular target: Calcium-dependent protein kinase 1 (Plasmodium falciparum (isolate 3D7)) (UniProt P62344); test: PfCDPK1 kinase inhibitors, biochemical, TCAMS library (AID 1159585; cut-off not given, nearly all actives have IC50 up to about 0.98 µM;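 also: inhibitors leave more ATP so luminescence rises with inhibition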); conditions: recombinant PfCDPK1, Kinase-Glo ATP depletion luminescence
# [6] = molecular target: Plasmodium falciparum protein kinase 6 (PK6, PF3D7_1337100) (UniProt Q8IDW1); test: PfPK6 kinase inhibitors, biochemical, TCAMS library (AID 1159586); conditions: recombinant PfPK6, Kinase-Glo ATP depletion luminescence
# [7] = molecular target: Protein kinase 7 (PK7), Plasmodium falciparum 3D7 (PF3D7_0213400) (UniProt Q7YTF7); test: inhibition of Plasmodium PK7 catalytic activity – biochemical, TCAMS antimalarial set, Kinase-Glo luminescence (AID 1159587); conditions: recombinant PfPK7, Kinase-Glo ATP depletion luminescence
# [8] = molecular target: Calcium-dependent protein kinase 4 (Plasmodium falciparum (isolate 3D7)) (UniProt Q8IBS5); test: PfCDPK4 kinase inhibitors, biochemical, TCAMS library (AID 1159588; cut-off not given, nearly all actives have IC50 up to about 0.91 µM); conditions: recombinant PfCDPK4, Kinase-Glo ATP depletion luminescence
# Sequence of Calcium-dependent protein kinase 4 (Plasmodium falciparum (isolate 3D7)) (Q8IBS5 whole entry, looked up): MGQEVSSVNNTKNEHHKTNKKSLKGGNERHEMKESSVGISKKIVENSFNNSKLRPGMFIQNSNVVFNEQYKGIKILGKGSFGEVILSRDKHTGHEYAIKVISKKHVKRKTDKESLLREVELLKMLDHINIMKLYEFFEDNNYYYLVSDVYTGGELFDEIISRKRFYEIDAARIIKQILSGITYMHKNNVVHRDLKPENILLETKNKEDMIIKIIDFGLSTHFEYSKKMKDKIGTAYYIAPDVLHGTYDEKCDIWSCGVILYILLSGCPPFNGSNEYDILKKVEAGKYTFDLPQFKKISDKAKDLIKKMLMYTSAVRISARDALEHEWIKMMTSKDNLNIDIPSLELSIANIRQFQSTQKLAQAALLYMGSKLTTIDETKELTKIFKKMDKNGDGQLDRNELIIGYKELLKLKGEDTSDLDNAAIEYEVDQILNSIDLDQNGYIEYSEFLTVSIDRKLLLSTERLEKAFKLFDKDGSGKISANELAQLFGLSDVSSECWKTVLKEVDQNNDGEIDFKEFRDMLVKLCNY
# Sequence of L-lactate dehydrogenase (Plasmodium falciparum (isolate CDC / Honduras)) (Q27743 whole entry, looked up): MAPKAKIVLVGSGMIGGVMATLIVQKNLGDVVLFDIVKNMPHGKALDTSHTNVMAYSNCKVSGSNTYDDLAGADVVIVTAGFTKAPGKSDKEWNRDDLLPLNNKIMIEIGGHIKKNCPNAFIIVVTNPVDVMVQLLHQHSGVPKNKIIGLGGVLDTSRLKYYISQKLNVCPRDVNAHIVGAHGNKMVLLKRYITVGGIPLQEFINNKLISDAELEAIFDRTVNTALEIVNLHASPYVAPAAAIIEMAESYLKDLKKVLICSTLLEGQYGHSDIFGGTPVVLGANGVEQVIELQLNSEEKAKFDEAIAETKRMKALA
# Sequence of Plasmodium falciparum protein kinase 6 (PK6, PF3D7_1337100) (Q8IDW1 1-305): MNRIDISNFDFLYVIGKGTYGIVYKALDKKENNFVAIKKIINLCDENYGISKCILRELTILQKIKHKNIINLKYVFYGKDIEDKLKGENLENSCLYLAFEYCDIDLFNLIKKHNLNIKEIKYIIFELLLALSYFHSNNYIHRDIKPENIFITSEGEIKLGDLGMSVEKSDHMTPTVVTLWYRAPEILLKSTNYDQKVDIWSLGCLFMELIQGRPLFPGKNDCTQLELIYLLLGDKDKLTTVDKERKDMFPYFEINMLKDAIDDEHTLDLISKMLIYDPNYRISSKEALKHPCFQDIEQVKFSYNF
# Sequence of Protein kinase 7 (PK7), Plasmodium falciparum 3D7 (PF3D7_0213400) (Q7YTF7 1-343): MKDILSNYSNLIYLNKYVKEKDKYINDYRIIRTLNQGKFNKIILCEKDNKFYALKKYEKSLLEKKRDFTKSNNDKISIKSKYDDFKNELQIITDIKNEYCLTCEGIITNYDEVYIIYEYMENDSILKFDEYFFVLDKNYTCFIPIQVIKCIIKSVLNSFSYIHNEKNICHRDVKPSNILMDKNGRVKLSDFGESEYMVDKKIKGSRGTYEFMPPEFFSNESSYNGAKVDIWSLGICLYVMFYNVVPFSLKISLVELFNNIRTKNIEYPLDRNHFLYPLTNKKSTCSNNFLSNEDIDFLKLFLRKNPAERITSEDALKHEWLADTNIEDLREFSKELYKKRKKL
# Sequence of Calcium-dependent protein kinase 1 (Plasmodium falciparum (isolate 3D7)) (P62344 whole entry, looked up): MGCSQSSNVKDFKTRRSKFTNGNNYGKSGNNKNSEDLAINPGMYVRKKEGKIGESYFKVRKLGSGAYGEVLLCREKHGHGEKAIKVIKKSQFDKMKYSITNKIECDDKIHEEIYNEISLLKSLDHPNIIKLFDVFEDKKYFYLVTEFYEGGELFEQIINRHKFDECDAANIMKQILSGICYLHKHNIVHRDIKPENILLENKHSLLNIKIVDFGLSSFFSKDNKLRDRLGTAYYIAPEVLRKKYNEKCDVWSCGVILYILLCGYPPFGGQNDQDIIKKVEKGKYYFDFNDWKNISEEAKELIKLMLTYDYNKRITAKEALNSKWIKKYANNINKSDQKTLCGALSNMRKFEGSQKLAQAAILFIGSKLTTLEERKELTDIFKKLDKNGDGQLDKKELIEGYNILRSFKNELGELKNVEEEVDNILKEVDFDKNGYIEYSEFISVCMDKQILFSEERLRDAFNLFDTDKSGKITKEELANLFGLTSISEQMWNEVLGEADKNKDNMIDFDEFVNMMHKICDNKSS
Structure (SMILES),growth inhibition [1],inhibition [2],inhibition [3],growth inhibition [4],outcome [5],outcome [6],outcome [7],outcome [8]
Oc1cccc2ccc(Nc3ccccn3)nc12,93% (active),72% (active),3%,99% (active),inactive,inactive,inactive,inactive
Cc1cc(-c2nc3ccc(C(=O)NCc4ccccc4)cc3n2C2CCN(C(=O)c3ccc(-c4ccccc4)cc3)CC2)ccn1,97% (active),36%,1%,95% (active),inactive,inactive,inactive,inactive
O=C(/C=C/c1ccc(-c2nc3ccc(Cl)cc3[nH]2)cc1)NC1CCN(Cc2ccccc2)CC1,92% (active),3%,0%,100% (active),inactive,inactive,inactive,inactive
Cc1cccnc1Nc1nc(-c2ccccn2)cs1,99% (active),60% (active),-1%,96% (active),inactive,inactive,inactive,inactive
c1ccc(CNCc2ccc(-c3ccc(-c4nc5ccccc5[nH]4)cc3)cc2)cc1,93% (active),32%,1%,101% (active),inactive,inactive,inactive,inactive
COc1ccc(C=NNc2ccnc3cc(F)c(C)cc23)c2ccccc12,85% (active),-6%,3%,101% (active),inactive,inactive,inactive,inactive
CC(CCc1ccccc1)NCC(O)c1ccc2c3c(cccc13)S(=O)(=O)N2C (stereo not drawn),99% (active),16%,3%,99% (active),inactive,inactive,inactive,inactive
CCOc1ccc(S(=O)(=O)N(C)c2ccc(OCC(=O)Nc3nccs3)cc2)cc1,4%,8%,3%,95% (active),inactive,inactive,inactive,inactive
Clc1ccc(CNc2ccnc(NCCc3coc4ccccc34)n2)c(Cl)c1,39%,26%,-3%,86% (active),inactive,inactive,inactive,inactive
COc1ccccc1CCN(C)CCN1CCC(NC(=O)c2ccc(-c3ccc(C(F)(F)F)cc3)cc2)CC1,15%,46%,-2%,92% (active),inactive,inactive,inactive,inactive
c1ccc(-n2ncc(CNCc3ccc(-c4ccc(-c5nc6ccccc6[nH]5)s4)cc3)n2)cc1,46%,27%,4%,93% (active),inactive,inactive,inactive,inactive
FC(F)(F)c1ccc2c(NN=Cc3cccc(Cl)c3)ccnc2c1,59% (active),7%,-3%,93% (active),inactive,inactive,inactive,inactive
COC(=O)c1cccc(C#CCCOCCCCCCNC[C@H](O)c2cc(Cl)c(N)c(Cl)c2)c1,88% (active),12%,-3%,97% (active),inactive,inactive,inactive,inactive
CC(C)c1ccc(CN2CCCCC(NC(=O)c3cc(-c4cccc(F)c4)cs3)C2)cc1 (stereo not drawn),13%,6%,1%,94% (active),inactive,inactive,inactive,inactive
Cn1cncc1C(=O)Nc1cccc(-c2ccc(-c3nc4ccccc4[nH]3)cc2)c1,11%,-5%,1%,99% (active),inactive,inactive,inactive,inactive
Fc1ccc2nc(-c3ccc(-c4ccc(CN5CCCCC5)cc4)cc3)[nH]c2c1,100% (active),31%,-3%,98% (active),inactive,inactive,inactive,inactive
O=C(c1ccc(Cl)cc1Cl)N1CCCC(C(F)(F)F)C1 (stereo not drawn),47%,6%,3%,95% (active),inactive,inactive,inactive,inactive
COc1ccc(Nc2nccc(N3CCC(NC(=O)C(C)c4ccc(Cl)cc4)CC3)n2)cc1 (stereo not drawn),52% (active),18%,-2%,94% (active),inactive,inactive,inactive,inactive
CC(C)[C@H](NC(=O)c1c(CN2CCC(N3CCCCC3)CC2)c(-c2ccccc2)nc2cc(O)ccc12)c1ccccc1,73% (active),10%,4%,100% (active),inactive,inactive,inactive,inactive
CNCCCn1c(N(C)C)nc2cc(-n3cnc4cc(-c5ccc(Cl)cc5)sc4c3=O)ccc21,27%,39%,1%,86% (active),inactive,inactive,inactive,inactive
O=C(NCCCNc1nc2ccccc2[nH]1)c1cccc(OC(F)(F)F)c1,27%,12%,-2%,102% (active),inactive,inactive,inactive,inactive

Structure (SMILES),growth inhibition [1],inhibition [2],inhibition [3],growth inhibition [4],outcome [5],outcome [6],outcome [7],outcome [8]
COC(=O)c1cc2cccc(NC[C@@H](C)NC[C@H](O)c3cccc(Cl)c3)c2[nH]1,99% (active),-8%,-3%,98% (active),inactive,inactive,inactive,inactive
CC(C)NCc1ccc(-c2ccc(-c3nc4ccc(C(F)(F)F)cc4[nH]3)s2)cc1,94% (active),30%,1%,101% (active),inactive,inactive,inactive,inactive
O=C(/C=C/c1ccc(Cl)cc1)NCCCCCN1CCN(C(=O)C=Cc2ccc(Cl)c(Cl)c2)CC1,0%,30%,5%,92% (active),inactive,inactive,inactive,inactive
COc1ccc(-c2ccc(CNCc3ccc(F)cc3)cc2)cc1S(=O)(=O)NCCN1CCCC1,33%,24%,3%,98% (active),inactive,inactive,inactive,inactive
CN1CCN(c2ccc3nccc(CCN4CCC(NCc5ccc6c(n5)NC(=O)CO6)CC4)c3n2)CC1,3%,9%,-1%,97% (active),inactive,inactive,inactive,inactive
COc1ccc2nccc([C@@H](O)CN3CCC(NCc4[nH]c5ccccc5c4F)CC3)c2c1,61% (active),19%,3%,102% (active),inactive,inactive,inactive,inactive
Cc1cc(N[C@@H](CC(C)C)C(=O)NCCOc2ccccc2)nc(NCC2CCCCC2)n1,53% (active),24%,-1%,97% (active),inactive,inactive,inactive,inactive
CCOc1ccccc1CNc1nccc(NCc2ccccc2OC)n1,66% (active),50% (active),-2%,87% (active),inactive,inactive,inactive,inactive
O=C(Nc1ccc(OC2CCN(Cc3ccccc3)CC2)c(Cl)c1)c1ccsc1,92% (active),3%,4%,87% (active),inactive,inactive,inactive,inactive
NC(N)=NN=C1C=Cc2cccc3cccc1c23,49%,9%,1%,100% (active),inactive,inactive,inactive,inactive
CCc1c(CCNCCCCCCNCCc2ccc(OC)c(OC)c2CC)ccc(OC)c1OC,1%,58% (active),0%,100% (active),inactive,inactive,inactive,inactive
Cc1cccc2[nH]c(-c3cccc(-c4ccc(NC(=O)COC(C)C)cc4)c3)nc12,11%,-4%,7%,82% (active),inactive,inactive,inactive,inactive
Cc1cc(NC(=O)c2cccs2)ccc1OC1CCN(Cc2ccc(C#N)cc2)C1 (stereo not drawn),61% (active),13%,-2%,82% (active),inactive,inactive,inactive,inactive
C=CCN(c1nc(NC)nc(NCc2c(OC)cccc2OC)n1)C1CCCC1,70% (active),18%,-3%,85% (active),inactive,inactive,inactive,inactive
CNc1ccc(CNCc2ccc(-c3ccc(-c4nc5ccc(C(F)(F)F)cc5[nH]4)s3)cc2)cc1,97% (active),44%,-2%,102% (active),inactive,inactive,inactive,inactive
O=C(/C=C/c1ccc(Cl)c(Cl)c1)NCCCCCN1CCC(NC(=O)Nc2cc(Cl)nc(Cl)c2)CC1,2%,4%,-8%,102% (active),inactive,inactive,inactive,inactive
Cc1cccc(C(=O)Nc2ccnc(N3CCC(N(C)Cc4cccc(C#N)c4)CC3)c2)c1,52% (active),5%,-2%,101% (active),inactive,inactive,inactive,inactive
CCC(ON1C(N)=NC(N)=NC1(C)C)c1ccccc1 (stereo not drawn),-5%,61% (active),-4%,96% (active),inactive,inactive,inactive,inactive
Cc1cc(Br)cnc1CCCCN=C1NC(=O)CN1C,26%,63% (active),2%,95% (active),inactive,inactive,inactive,inactive
COc1ccc(NC(=O)c2ccc(NC(=O)c3ccc(Cl)cc3)cc2)cc1N1CCN(C)CC1,40%,23%,-8%,98% (active),inactive,inactive,inactive,inactive
